Consider 39 compounds from PubChem BioAssay (NCI).

For the experiment, the system named is HL-60(TB) leukemia. Nature of the experiment: NCI-60 one-dose screen, 48 h (100 = growth as untreated, 0 = no growth, -100 = all killed). The conditions noted are these: 10 µM unless noted.

About 83,000 compounds went through this panel and 20% of them were active in at least one assay; those are over-represented in the sample as a whole.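 Interpretation: 100, growth as untreated; towards 0, rising growth inhibition; 0, no net growth; 0 to -100, cell death. Compounds scoring below 10 were considered active.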 A number with no mark means an inactive call. Active and inactive are the calls of the source.

With `Oc1ccc(/C=C/c2ccc(O)cc2)cc1`, the growth is 43.6%.

With `CCN(CC)CCCC(C)Nc1c(C)cnc2cc(Cl)c(C)cc12` (centres undefined), the growth was 65.9%.

Turning to `C/C(=C\c1ccc(OCC(=O)O)c(Cl)c1Cl)[N+](=O)[O-]`, the growth is 79.8%.

Take `CC(=O)c1cc2c(N)c(C(=O)Nc3cccc(F)c3C)sc2nc1C`: the growth is 57.1%.

As for `Cc1ccc(-c2nc([P+](c3ccccc3)(c3ccccc3)c3ccccc3)c(S(=O)(=O)c3ccc(C)cc3)o2)cc1`, the growth was -14.4% (active).

Take `O=C(CCCSc1nc(-c2ccccc2)cc(-c2ccc(Cl)cc2)n1)NO`: the growth was -15.8% (active).

With `C/C1=C\CCC2(C)OC2CC2CCC(C)(O)C(CC1)C2(C)C` (centres undefined), the growth was 142%.

For `COc1cc(CNc2oc(-c3ccccc3)c(-c3ccccc3)c2C#N)cc(CN2CCN(C)CC2)c1O`, the growth was 75.7%.

Take `CCC(C)(O)CCC(C)(O)CC` (centres undefined): the growth was 101%.

As to `CC(=Nc1ccccc1)C1=C(O)C(Cc2cccc(F)c2)NC1=O` (centres undefined), the growth was -15.2% (active).

Take `COc1cc(/C=C2\C(=O)N(c3c(Cl)cccc3Cl)c3ccccc32)cc(OC)c1OCCCCCCn1c2ccccc2c(=O)c2ccccc21`: the growth is 106%.

Turning to `Nc1ncc(-c2ccc3ncnc(N4CCc5cc(F)c(Cl)cc54)c3c2)cc1C=O`, the growth is 2.72% (active).

On to `COc1cc(C2CC(=O)Nc3c2c(C)nn3-c2nc3ccccc3[nH]2)cc(OC)c1OC` (centres undefined), for which the growth was 108%.

For the compound `O=C(CCCC(=O)Nc1ccc(Cn2nnc3cc(Cl)c(Cl)cc32)cc1)Nc1ccc(CN2N=NC3C=C(Cl)C(Cl)=CC32)cc1` (centres undefined), the growth was 89.7%.

As to `COc1ccc(C2=C(CN)C(O)NC(=NCC(=O)c3ccc4ccccc4c3)N2)cc1` (centres undefined), the growth is 97.9%.

Take `CC(NC(=O)CCl)c1ccccc1` (centres undefined): the growth was 83.4%.

For `NC(=O)N1N=C(c2ccc(Cl)cc2)CC1c1cn(-c2ccccc2)nc1-c1ccc(Cl)cc1` (centres undefined), the growth is 80.9%.

Regarding `Cc1ccccc1[P+](Cc1ccccc1)(c1ccccc1)c1ccccc1`, the growth was -26.9% (active).

With `O=C(Nc1cccc(C2=NCCN2)c1)c1ccc(-c2ccc(C(=O)Nc3cccc(C4=NCCN4)c3)cc2)cc1`, the growth was 16%.

Regarding `COc1ccc(CN2C(=O)C(Cl)=C(Nc3cccc(C(F)(F)F)c3)C2=O)cc1`, the growth was 29%.

With `C=C1C(=O)O[C@H]2[C@H]1CC/C(COC(=O)NCC(=O)Nc1ccc(OC)c(C(N)=O)c1O)=C\CC[C@@]1(C)O[C@@H]21`, the growth was -7.13% (active).

As to `COc1ccc(S(=O)(=O)NCCCNc2nccc(-c3c(-c4cccc([N+](=O)[O-])c4)nc4sccn34)n2)cc1`, the growth is 22.9%.

`CC1(C)OCC2OC3(C(=O)O)OC(C)(C)OC3C2O1` (centres undefined): the growth was 98.2%.

With `CS(=O)(=O)c1ccc(C(=O)Nc2ccc(Cl)c(-c3ccccn3)c2)c(Cl)c1`, the growth was 14.2%.

For the compound `N#Cc1c(-c2ccc(Cl)cc2)csc1NC(=O)Nc1ccc(Cl)c(C(F)(F)F)c1`, the growth is -34.2% (active).

As to `CC(C)(C)CC(C)(C)c1ccc(O)c(Cc2ccc(Cl)cc2Cl)c1`, the growth is -61.6% (active).

In the case of `C[C@@H]1CC[C@H]2[C@@H](C)C(O)O[C@@H]3O[C@]4(C)CC[C@@H]1[C@]32OO4` (some centres undefined), the growth was -24.4% (active).

Regarding `O=C(O)c1ccccc1Cc1ccc2c(c1)CCCC2`, the growth is 130%.

With `C=C(CN1CCN(c2cccc(C(F)(F)F)n2)CC1)c1ccc(C(=O)Nc2ccccc2N)cc1`, the growth was -27.4% (active).

With `Cc1nnc(NC/C=C/c2ccccc2)s1`, the growth was 98%.

`O=C1C=CC(=O)N1c1ccccc1`: the growth was 44.5%.

For the compound `O=C1/C(=C\c2c[nH]c3ccccc23)c2ccccc2N1c1c(Cl)cccc1Cl`, the growth was -7.81% (active).

`C=C1C(=O)O[C@H]2[C@H]1CC/C(CNC(=O)c1cc3cc(OC)ccc3[nH]1)=C\CC[C@@]1(C)O[C@@H]21`: the growth was -21.3% (active).

Take `CCC(=O)C1C(=O)c2ccccc2C1=O`: the growth is 75.3%.

As to `CNC(=O)c1cc(Oc2ccc(NC(=O)c3nc(S(C)(=O)=O)n(C)c3-c3ccc(F)cc3)cc2)ccn1`, the growth is 69.8%.

Turning to `CC1=NOCC(=O)N1`, the growth was 104%.

On to `C[C@]12C[C@H](O)[C@H]3[C@@H](CCC4=CC(=O)CC[C@@]43C)[C@@H]1CC[C@@H]2C(=O)CO`, for which the growth was 81.8%.

Consider `CCOC(=O)/C=C/c1c(C)[nH]c(=O)[nH]c1=O`, for which the growth was 75.3%.

`COC(=O)c1c2c(c(C)[n+]([O-])c1C)C(=O)C(NCc1ccc(Br)cc1)=CC2=O`: the growth is -19.9% (active).
